# Of roughly 7,900 targets only a part is listed; those with a hit were picked by preference. About 0.6% of all pairs of compound and target were hits. Unmarked numbers belong to inactive results.
# Tests used:
# Experiment in all cases: log2 fold change, soluble protein after heating vs DMSO (PISA); higher = thermal stabilisation; K562 cells, 10 uM, 30 min; active = over 0.2 and 3.5 SD of the protein, either way, in both replicates (recomputed)
# [1] = compound: CS(=O)(=O)c1ccc(-c2cnc(N)c(C(=O)Nc3ccccc3)n2)cc1
# Procedure, shortened: (§1)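 Soluble protein was defined as the supernatant after 21,000xg for 90 min. It came from K562 cells at 2×10^6 cells/mL given 10 μM compound for 30 min, heated in aliquots for 3 min across 48°C-58°C, pooled, and extracted in PBS with 0.5% NP-40 at 4°C, and was quantified by TMTpro 16plex LC-MS/MS with equalised channel sums. Thermal stability against control samples, from duplicates, is reported as log2 fold change.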
# [2] = compound: C[C@@H](Oc1cc(-c2cnn(C3CCNCC3)c2)cnc1N)c1c(Cl)ccc(F)c1Cl [crizotinib]
# Procedure, shortened: as §1
# [3] = compound: C[C@@H]1COCCN1C2=NC(=NC(=C2)C3(CC3)S(=O)(=O)C)C4=C5C=CNC5=CC=C4
# Procedure, shortened: as §1
# [4] = compound: C[C@H](C1=CC=C(C=C1)C(=O)NC2=C3C=CNC3=NC=C2)N
# Procedure, shortened: as §1
# [5] = compound: C[C@H](Nc1ncnc2nc[nH]c12)c1cc2cccc(Cl)c2c(=O)n1-c1ccccc1 [duvelisib]
# Procedure, shortened: as §1
# [6] = compound: Cc1cc(Nc2cc(CN3CCOCC3)c3nc(C)c(Cc4ccc(Cl)cc4F)n3n2)n[nH]1 [gandotinib]
# Procedure, shortened: as §1
# [7] = compound: Cc1cc(Nc2cc(N3CCN(C)CC3)nc(Sc3ccc(NC(=O)C4CC4)cc3)n2)n[nH]1 [tozasertib]
# Procedure, shortened: as §1
# [8] = compound: Cc1cc(SCc2sc(-c3ccc(C(F)(F)F)cc3)nc2C)ccc1OCC(=O)O
# Procedure, shortened: as §1
# [9] = compound: Cc1ccc(-n2nc(C(C)(C)C)cc2NC(=O)Nc2ccc(OCCN3CCOCC3)c3ccccc23)cc1 [doramapimod]
# Procedure, shortened: as §1
# [10] = compound: Cc1ccc(C(=O)N(CCCN)[C@@H](c2nc3cc(Cl)ccc3c(=O)n2Cc2ccccc2)C(C)C)cc1 [ispinesib]
# Procedure, shortened: as §1
# [11] = compound: Cc1ccc(NC(=O)c2ccc(CN3CC[C@H](N(C)C)C3)c(C(F)(F)F)c2)cc1Nc1nccc(-c2cncnc2)n1 [bafetinib]
# Procedure, shortened: as §1
# [12] = compound: Cc1cccc(CC(=O)N2CCc3c2ccc(-c2cn(C)c4ncnc(N)c24)c3F)n1
# Procedure, shortened: as §1
# [13] = compound: Cc1cn(-c2cc(NC(=O)c3ccc(C)c(Nc4nccc(-c5cccnc5)n4)c3)cc(C(F)(F)F)c2)cn1 [nilotinib]
# Procedure, shortened: as §1
# [14] = compound: Cc1nc(Nc2n[nH]c3c2CN(C(=O)N[C@H](CN(C)C)c2ccccc2)C3(C)C)c2sccc2n1
# Procedure, shortened: as §1
# [15] = compound: Cc1nc(Nc2ncc(C(=O)Nc3c(C)cccc3Cl)s2)cc(N2CCN(CCO)CC2)n1 [dasatinib]
# Procedure, shortened: as §1
# [16] = compound: Cc1ncc(-c2ccnc(Nc3ccc(S(C)(=O)=O)cc3)n2)n1C(C)C
# Procedure, shortened: as §1
# [17] = compound: Cn1cc(-c2ccc3c(c2)CCN3C(=O)Cc2cccc(C(F)(F)F)c2)c2c(N)ncnc21
# Procedure, shortened: as §1
# [18] = compound: Cn1cc(-c2ccc3nnc(C(F)(F)c4ccc5ncccc5c4)n3n2)cn1
# Procedure, shortened: as §1
# [19] = compound: Cn1cncc1[C@@](N)(c1ccc(Cl)cc1)c1ccc2c(c1)c(-c1cccc(Cl)c1)cc(=O)n2C [tipifarnib]
# Procedure, shortened: as §1
# [20] = compound: FC(F)(F)c1ccc(/C=C/c2nc(COc3ccc(CCCCn4ccnn4)cc3)co2)cc1 [mubritinib]
# Procedure, shortened: as §1
# Sequence of UniProt Q02252 (Q02252 whole entry, looked up): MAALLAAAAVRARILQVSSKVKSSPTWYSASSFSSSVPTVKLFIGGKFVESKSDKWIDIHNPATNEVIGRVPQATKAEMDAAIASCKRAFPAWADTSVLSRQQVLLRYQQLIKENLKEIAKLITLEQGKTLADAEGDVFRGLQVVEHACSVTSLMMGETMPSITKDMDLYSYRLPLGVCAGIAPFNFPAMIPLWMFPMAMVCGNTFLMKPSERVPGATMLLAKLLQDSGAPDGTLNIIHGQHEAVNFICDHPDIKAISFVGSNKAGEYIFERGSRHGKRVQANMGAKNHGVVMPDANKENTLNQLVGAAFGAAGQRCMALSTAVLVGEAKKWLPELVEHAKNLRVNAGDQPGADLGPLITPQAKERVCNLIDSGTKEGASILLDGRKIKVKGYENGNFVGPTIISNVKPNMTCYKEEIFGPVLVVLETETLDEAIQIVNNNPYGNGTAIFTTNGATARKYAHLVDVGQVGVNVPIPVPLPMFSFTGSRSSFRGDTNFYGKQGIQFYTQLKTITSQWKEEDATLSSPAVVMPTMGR
# Sequence of UniProt Q2TAA5 (Q2TAA5 whole entry, looked up): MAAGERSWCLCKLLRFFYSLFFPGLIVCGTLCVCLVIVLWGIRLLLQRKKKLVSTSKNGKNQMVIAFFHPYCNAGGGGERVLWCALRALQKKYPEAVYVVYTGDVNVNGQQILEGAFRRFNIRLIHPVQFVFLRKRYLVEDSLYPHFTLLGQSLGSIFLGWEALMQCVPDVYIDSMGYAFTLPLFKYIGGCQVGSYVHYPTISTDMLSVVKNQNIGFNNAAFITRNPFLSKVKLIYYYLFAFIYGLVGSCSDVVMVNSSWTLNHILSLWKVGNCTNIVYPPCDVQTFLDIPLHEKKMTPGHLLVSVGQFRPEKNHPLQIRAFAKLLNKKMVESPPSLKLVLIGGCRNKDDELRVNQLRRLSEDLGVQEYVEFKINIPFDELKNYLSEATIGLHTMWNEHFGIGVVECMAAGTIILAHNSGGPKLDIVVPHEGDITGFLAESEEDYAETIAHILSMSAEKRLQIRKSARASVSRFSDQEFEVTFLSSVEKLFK
# Sequence of UniProt Q8NBU5 (Q8NBU5 whole entry, looked up): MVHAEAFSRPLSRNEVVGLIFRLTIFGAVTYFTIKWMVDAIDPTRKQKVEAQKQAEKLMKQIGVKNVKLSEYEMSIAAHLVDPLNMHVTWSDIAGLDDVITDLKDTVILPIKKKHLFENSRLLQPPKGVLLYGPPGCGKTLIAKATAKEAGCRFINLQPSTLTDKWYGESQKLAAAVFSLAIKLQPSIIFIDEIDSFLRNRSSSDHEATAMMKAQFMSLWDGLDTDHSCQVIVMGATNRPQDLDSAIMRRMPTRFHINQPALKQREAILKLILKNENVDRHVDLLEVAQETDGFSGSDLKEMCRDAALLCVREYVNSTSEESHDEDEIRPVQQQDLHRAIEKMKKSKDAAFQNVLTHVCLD
# Sequence of UniProt Q9Y679 (Q9Y679 whole entry, looked up): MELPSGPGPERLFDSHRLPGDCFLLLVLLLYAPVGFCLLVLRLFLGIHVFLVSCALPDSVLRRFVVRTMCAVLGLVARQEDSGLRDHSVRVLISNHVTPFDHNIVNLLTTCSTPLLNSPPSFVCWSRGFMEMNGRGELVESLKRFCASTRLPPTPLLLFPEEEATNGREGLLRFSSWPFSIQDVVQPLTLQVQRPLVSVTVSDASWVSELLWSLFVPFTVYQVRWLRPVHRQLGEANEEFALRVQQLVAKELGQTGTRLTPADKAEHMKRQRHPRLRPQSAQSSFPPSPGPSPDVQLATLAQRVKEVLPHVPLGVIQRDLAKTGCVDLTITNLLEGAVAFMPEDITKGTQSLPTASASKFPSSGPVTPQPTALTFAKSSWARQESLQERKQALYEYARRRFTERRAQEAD
# Sequence of UniProt Q9BR61 (Q9BR61 whole entry, looked up): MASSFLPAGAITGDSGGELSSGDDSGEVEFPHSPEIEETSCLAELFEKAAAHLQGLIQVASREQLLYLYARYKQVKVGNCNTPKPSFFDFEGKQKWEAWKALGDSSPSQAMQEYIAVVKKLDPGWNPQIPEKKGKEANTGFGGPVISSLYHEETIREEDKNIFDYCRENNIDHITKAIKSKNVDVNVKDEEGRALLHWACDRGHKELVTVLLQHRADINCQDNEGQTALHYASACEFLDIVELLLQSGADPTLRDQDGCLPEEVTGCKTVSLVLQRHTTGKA
# Sequence of UniProt Q9UKV3 (Q9UKV3 whole entry, looked up): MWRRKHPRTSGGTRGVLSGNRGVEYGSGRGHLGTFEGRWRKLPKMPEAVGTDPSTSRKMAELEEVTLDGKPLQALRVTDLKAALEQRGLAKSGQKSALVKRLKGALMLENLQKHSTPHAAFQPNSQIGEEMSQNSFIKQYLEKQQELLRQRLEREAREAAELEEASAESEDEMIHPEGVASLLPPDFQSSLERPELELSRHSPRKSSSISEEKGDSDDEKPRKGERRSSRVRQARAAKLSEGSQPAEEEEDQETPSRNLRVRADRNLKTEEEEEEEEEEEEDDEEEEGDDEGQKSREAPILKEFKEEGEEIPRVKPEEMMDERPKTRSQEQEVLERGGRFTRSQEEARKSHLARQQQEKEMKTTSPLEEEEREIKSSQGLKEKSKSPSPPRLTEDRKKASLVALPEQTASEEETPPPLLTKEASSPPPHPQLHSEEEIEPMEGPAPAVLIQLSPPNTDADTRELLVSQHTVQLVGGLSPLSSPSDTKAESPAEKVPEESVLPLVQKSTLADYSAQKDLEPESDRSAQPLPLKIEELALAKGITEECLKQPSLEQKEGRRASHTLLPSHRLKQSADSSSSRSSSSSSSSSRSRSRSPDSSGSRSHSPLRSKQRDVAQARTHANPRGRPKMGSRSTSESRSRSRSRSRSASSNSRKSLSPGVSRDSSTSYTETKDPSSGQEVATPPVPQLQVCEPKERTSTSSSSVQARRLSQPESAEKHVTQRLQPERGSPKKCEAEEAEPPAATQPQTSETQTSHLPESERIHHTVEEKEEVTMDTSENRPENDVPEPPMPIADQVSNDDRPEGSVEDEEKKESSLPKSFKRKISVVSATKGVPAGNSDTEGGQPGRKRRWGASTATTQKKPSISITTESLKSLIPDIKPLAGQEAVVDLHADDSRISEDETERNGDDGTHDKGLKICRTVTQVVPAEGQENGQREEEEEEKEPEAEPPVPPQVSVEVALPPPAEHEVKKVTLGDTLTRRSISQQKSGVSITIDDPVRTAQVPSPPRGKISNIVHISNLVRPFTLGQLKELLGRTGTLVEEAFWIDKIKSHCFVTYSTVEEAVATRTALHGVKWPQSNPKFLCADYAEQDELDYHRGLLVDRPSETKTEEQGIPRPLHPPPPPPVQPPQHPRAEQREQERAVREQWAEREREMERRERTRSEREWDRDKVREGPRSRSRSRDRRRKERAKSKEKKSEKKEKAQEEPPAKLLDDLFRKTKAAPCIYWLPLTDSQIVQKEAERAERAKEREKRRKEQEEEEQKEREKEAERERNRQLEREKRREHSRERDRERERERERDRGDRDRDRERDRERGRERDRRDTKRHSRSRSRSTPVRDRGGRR
# Sequence of UniProt P49189 (P49189 whole entry, looked up): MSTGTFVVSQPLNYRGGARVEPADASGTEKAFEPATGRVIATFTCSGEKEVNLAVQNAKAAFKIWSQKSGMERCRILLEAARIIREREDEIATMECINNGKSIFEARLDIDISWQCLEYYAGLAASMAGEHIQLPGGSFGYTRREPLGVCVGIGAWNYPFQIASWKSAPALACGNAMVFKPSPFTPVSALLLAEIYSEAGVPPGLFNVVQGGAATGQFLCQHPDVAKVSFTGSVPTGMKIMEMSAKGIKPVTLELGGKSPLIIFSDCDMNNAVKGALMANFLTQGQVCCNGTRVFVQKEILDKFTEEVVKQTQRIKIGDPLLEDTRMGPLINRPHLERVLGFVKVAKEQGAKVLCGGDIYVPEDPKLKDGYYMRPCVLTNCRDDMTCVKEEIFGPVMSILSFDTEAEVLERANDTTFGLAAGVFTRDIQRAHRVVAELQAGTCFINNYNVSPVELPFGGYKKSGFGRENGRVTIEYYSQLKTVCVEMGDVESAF
# Sequence of UniProt P11117 (P11117 whole entry, looked up): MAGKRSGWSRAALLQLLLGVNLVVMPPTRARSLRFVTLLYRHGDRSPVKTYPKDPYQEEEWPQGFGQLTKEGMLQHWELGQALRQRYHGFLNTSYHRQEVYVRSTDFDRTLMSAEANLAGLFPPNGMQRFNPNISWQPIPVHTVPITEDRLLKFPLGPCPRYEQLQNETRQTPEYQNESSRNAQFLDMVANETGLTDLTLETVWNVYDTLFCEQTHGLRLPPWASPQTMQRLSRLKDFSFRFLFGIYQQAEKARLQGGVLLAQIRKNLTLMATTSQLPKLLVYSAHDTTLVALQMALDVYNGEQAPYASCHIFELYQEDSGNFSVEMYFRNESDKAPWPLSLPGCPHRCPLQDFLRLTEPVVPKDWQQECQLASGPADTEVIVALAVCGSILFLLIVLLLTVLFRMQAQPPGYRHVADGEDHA
# Sequence of UniProt Q9Y673 (Q9Y673 whole entry, looked up): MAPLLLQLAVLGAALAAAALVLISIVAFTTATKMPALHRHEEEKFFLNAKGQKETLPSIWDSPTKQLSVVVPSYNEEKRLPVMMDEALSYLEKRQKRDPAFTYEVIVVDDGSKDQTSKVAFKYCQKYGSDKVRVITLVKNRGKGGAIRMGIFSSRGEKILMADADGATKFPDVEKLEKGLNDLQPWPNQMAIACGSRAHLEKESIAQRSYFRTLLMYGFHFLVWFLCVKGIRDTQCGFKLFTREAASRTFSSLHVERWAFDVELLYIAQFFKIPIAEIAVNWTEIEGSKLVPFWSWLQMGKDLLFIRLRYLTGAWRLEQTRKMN
# Sequence of UniProt P56211 (P56211 whole entry, looked up): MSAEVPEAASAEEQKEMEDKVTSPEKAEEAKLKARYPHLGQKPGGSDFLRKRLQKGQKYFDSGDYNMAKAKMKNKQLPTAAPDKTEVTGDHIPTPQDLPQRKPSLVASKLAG
Target,log2 fold change [1],log2 fold change [2],log2 fold change [3],log2 fold change [4],log2 fold change [5],log2 fold change [6],log2 fold change [7],log2 fold change [8],log2 fold change [9],log2 fold change [10],log2 fold change [11],log2 fold change [12],log2 fold change [13],log2 fold change [14],log2 fold change [15],log2 fold change [16],log2 fold change [17],log2 fold change [18],log2 fold change [19],log2 fold change [20]
ALDH9A1 isoform 3 (UniProt P49189),-0.002,-0.002,0.027,-0.042,0.015,0.063,-0.024,-0.002,-0.004,0.006,-0.003,0.001,0.012,-0.019,0.025,-0.018,0.041,0.001,-0.002,-0.005
ALDH6A1 (UniProt Q02252),-0.008,0.042,0.109,0.009,0.106,-0.057,-0.054,0.008,0.033,-0.042,-0.045,-0.103,-0.003,0.018,-0.204,-0.015,-0.019,-0.019,0.01,-0.528 (active)
ADAM15 (UniProt Q13444),0,0.097,0.015,-0.047,0.119,-0.047,-0.067,-0.047,0.033,-0.119,0.067,0.003,-0.11,-0.043,-0.009,0.079,-0.355 (active),0.018,-0.053,
AUP1 (UniProt Q9Y679),-0.032,-0.123,0.071,-0.015,-0.05,-0.181,-0.012,0.06,-0.033,-0.41 (active),-0.023,0.11,-0.102,-0.055,-0.097,0.018,0.01,-0.03,-0.106,0.033
AKT2 (UniProt P31751),0.035,-0.18,-0.211,0.051,0.039,-0.233,-0.075,0.113,0.015,-0.083,0.021,0.049,-0.037,-0.144,-0.145,-0.108,0.019,-0.034,-0.185,0.037
ACP2 (UniProt P11117),0.06,-0.051,0.017,-0.016,0.023,-0.071,0,-0.031,0.016,-0.036,-0.107,-0.06,0.002,-0.006,0,0.02,0.015,0.03,0.061,-0.008
ARPP19 (UniProt P56211),-0.017,0.059,0.006,-0.106,-0.082,0.019,-0.031,-0.106,-0.037,0.048,-0.057,0.005,0.02,-0.041,0.045,-0.004,0.033,-0.022,-0.055,0.002
ACIN1 (UniProt Q9UKV3),-0.011,-0.014,0.068,-0.12,0.005,0.01,-0.003,0.002,0.029,0.007,0.022,-0.037,0.086,-0.444 (active),0.016,-0.065,0.117,-0.027,0.026,0.049
AAMP (UniProt Q13685),0.027,0.115,-0.007,-0.006,0.022,-0.047,0.053,-0.03,-0.037,0.038,0.011,0.014,0.009,0.005,0.04,0.012,-0.038,-0.028,-0.026,0.02
AGO1 (UniProt Q9UL18),-0.071,-0.064,-0.007,0.006,-0.116,0.094,-0.153,0.002,-0.066,0.125,-0.036,-0.085,0.185,0.34,-0.019,-0.164,-0.073,-0.133,0.057,-0.066
ALDH1B1 (UniProt P30837),0.054,-0.067,0.12,-0.068,0.021,-0.025,-0.011,0.008,-0.006,0.019,0.03,-0.018,0.003,0.014,-0.113,0.131,0.022,0.034,-0.018,0.059
ALG11 (UniProt Q2TAA5),0.142,0.007,0.103,-0.04,0.059,-0.129,0.036,0.015,0.038,0.029,-0.078,0.086,0.001,-0.037,0.005,0.129,-0.072,0.028,-0.016,0.066
ATAD1 (UniProt Q8NBU5),0.004,0.021,-0.013,0.074,-0.032,0.144,-0.013,0.113,-0.003,-0.063,-0.007,0.048,0.02,-0.008,-0.033,-0.002,0.037,-0.026,0.014,-0.028
ATP6V0A2 (UniProt Q9Y487),-0.002,-0.197,-0.048,0.07,-0.062,-0.006,0.014,0.064,0.09,-0.18,-0.041,0.007,0.035,0.006,-0.006,-0.077,-0.019,0.027,0.008,-0.019
ALG5 (UniProt Q9Y673),0.005,-0.045,0.06,-0.065,0.11,-0.084,-0.046,0.045,-0.032,0.001,0.021,0.067,0.009,-0.123,-0.045,-0.121,0.088,0.059,-0.079,-0.055
ACBD6 (UniProt Q9BR61),0.386 (active),-0.36,-0.041,0.075,-0.026,0.076,0.032,0.082,-0.048,-0.14,-0.058,0.063,0.017,-0.085,-0.23,0.057,-0.053,0.056,-0.072,-0.085
